DAX1 inh-1 – blocks DAX1 repression of SF-1 activated StAR promoter | HEK293T StAR-luciferase reporter, SF-1/DAX-1 repression relief | inhibition, % at 6.8 µM | actives 1.1% (n = 370,000) | AID 652010;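 active means inhibition above the mean over all tested compounds plus 3 SD, cut at about 3.6% in these data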;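 further: 0% = DAX-1 cells with DMSO and 100% = cells lacking DAX-1 with DMSO; higher inhibition means more luminescence from relief of DAX-1 repression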
hgDAF-12 ag – activates the H. glycines DAF-12 receptor ligand-binding domain; HEK293 GAL4-hgDAF12 UAS-luciferase reporter, agonist luminescence; normalized to butyrate control; activation, % at 6.8 µM; actives 1.8% (n = 370,000);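 active means activation above a cutoff set at the mean of all screened compounds plus 3 SD, cut at about 10% in these data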;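 further: 0% = DMSO wells and 100% = sodium butyrate wells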
Rev-erbA mod – modulators of human Rev-erb alpha DNA binding; Rev-erbα–FITC-DNA binding, fluorescence polarization, 90 min; activity, % at 10 µM; actives 0.79% (n = 370,000);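 active means activity above about 14%, limit read from the data; passing the limit was not always enough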;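 further: 0% = DMSO wells with 35 nM protein and 100% = DMSO wells with 750 nM protein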
ssDAF12 agonist – activators of S. stercoralis DAF-12 nuclear receptor | actives 1% (n = 370,000) | HEK293 ssDAF-12/GRIP1 lit1-tk-luc reporter, luminescence; % of 3 µM dafachronic acid response | activation, % at 6.8 µM;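 active means activation above the mean over all tested compounds plus 3 SD, cut at about 0.9% in these data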;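 further: 0% = DMSO-only wells and 100% = 3 µM delta7-dafachronic acid wells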
DAX1 inh-2 – NR0B1 (DAX1) inhibition | P51843 | HEK293 Gal4-DAX1 luciferase reporter, luminescence | inhibition, % at 6.75 µM | actives 0.99% (n = 340,000) | AID 504766;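 active means inhibition above the mean over all tested compounds plus 3 SD, cut at about 4.2% in these data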;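 further: 0% = DAX1-transfected cells with DMSO and 100% = empty-vector control cells with DMSO; inhibition shows as a rise in luminescence from relieved DAX1 repression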
Target sequence (P51843 207-470 limits assumed): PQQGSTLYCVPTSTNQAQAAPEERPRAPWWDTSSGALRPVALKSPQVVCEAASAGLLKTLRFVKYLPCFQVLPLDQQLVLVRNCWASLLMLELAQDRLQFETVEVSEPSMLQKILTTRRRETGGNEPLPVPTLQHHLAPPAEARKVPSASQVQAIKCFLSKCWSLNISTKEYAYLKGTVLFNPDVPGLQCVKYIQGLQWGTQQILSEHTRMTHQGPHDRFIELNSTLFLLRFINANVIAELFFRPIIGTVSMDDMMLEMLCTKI
hcDAF12 agonist – H. contortus DAF-12 activation, primary screen; HEK293 hcDAF-12 lit1-tk-luc reporter, luminescence; 0% DMSO, 100% Δ7-dafachronic acid; activation, % at 6.8 µM; actives 1.4% (n = 370,000); AID 652067;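 active means activation above the mean of all tested compounds plus 3 SD, cut at about 5.5% in these data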;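 further: 100% = response to 3 µM Δ7-dafachronic acid high control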
hgDAF12 conf – hgDAF-12 agonism, confirmation assay. shares compounds with hgDAF-12 ag. actives 80% (n = 3,300). activation, % at 6.8 µM. HEK293 GAL4-hgDAF12 luciferase reporter, agonist mode; percent of butyrate response;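 active means mean activation over triplicate wells above the hit cutoff derived from the earlier primary screen, cut at about 11% in these data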;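 further: 0% = DMSO low control and 100% = 2 mM sodium butyrate high control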
LXRb DAF12 ctr – counter-screen for DAF-12 agonists: agonists of human LXR-beta; activation, % at 6.8 µM; HEK293 Gal4-LXR luciferase reporter, 24 h; shares compounds with hgDAF-12 ag; AID 743051; 3,300 tested, under 10 active;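 active means mean activation of the triplicate above a set limit carried over from the primary screen, none filed active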
Active calls of the source: *; nt = no result shown. Hits are enriched below; roughly 4.8% of the tested compounds scored in any of these assays.

SMILES	DAX1 inh-1	hgDAF-12 ag	Rev-erbA mod	ssDAF12 agonist	DAX1 inh-2	hcDAF12 agonist	hgDAF12 conf	LXRb DAF12 ctr
C=CCNC(=O)c1nn2cccnc2c1Cl	1.7	0.2	0.1	-1.1	0.8	-0.7	nt	nt
COP(=O)(O)CCOCCC(CC(C)C)NC(=O)OCc1ccccc1 (stereo not drawn)	-0.6	0.6	2.7	-0.2	nt	-0.8	nt	nt
O=[N+]([O-])c1ccccc1S(=O)(=O)Nc1cccc(-c2ccc(N3CCCC3)nn2)c1	2.0	2.8	-2.6	-0.9	0.3	0.6	nt	nt
Cc1ccc(-c2cc(C(=O)NCC3CCCO3)no2)cc1 (stereo not drawn)	3.2	14.3*	2.3	-0.7	1.4	1.3	13.1*	0.5
CCCc1cc(C(=O)Nc2cc(Br)ccc2O)no1	-1.3	14.9*	-3.9	-1.5	-0.5	2.6	5.9	0.3
CC(=O)Nc1cccc(-c2cn3ccc(C)cc3n2)c1	3.9*	13.9*	-1.5	-0.3	-0.4	3.3	12.2*	0.6
Cc1ccccc1/C=N\NC(=O)c1csnn1	2.1	14.5*	6.8	-0.7	1.0	3.0	3.2	0.2
O=C1CC2c3cc(Br)ccc3CCN2C(=O)CN1Cc1ccccc1 (stereo not drawn)	-0.1	-2.4	3.3	-0.9	nt	-2.2	nt	nt
COc1ccc(/C=N/Nc2ccccn2)cc1O	1.6	17.5*	3.1	-0.4	2.8	4.0	12.1*	0.5
O=[N+]([O-])c1ccc2nc(-c3ccccc3)n(OCc3ccc(Cl)cc3)c2c1	1.8	6.6	1.7	-0.7	2.1	2.1	nt	nt
NC(=O)c1ccc(-c2ccc(Br)cc2)o1	-0.1	4.4	2.5	-0.9	-0.8	-1.5	nt	nt
O=C(N/N=C/C(Cl)=C/c1ccccc1)c1ccco1	4.0*	22.2*	6.3	0.3	1.6	5.0	12.0*	0.6
O=C(COc1ccc(Cl)cc1Cl)Nc1cccnc1	2.6	15.0*	-6.1	-0.1	2.4	2.9	14.4*	0.6
CC(C)(C)NC(=O)C(c1cccc2ccccc12)n1c(=O)c(-c2cc3ccccc3[nH]2)nc2ccccc21 (stereo not drawn)	2.3	-2.9	-0.6	-0.4	nt	1.7	nt	nt
CC(C)(C)N1CCC1CN (stereo not drawn)	-0.3	2.4	-2.1	-1.8	0.2	-2.1	nt	nt
Brc1ccc(/C=N/Nc2ccccn2)cc1	1.8	15.2*	-2.1	0.8	1.0	2.4	11.2*	0.4
COc1ccc(C[N+]2=C(N)NC3=C4CCCCC4n4c(=O)n(-c5ccccc5)c(=O)n4C3C2)c(OC)c1 (stereo not drawn)	-1.3	-0.3	7.7	-1.5	nt	-0.6	nt	nt
Cc1nc2cc(NCc3ccc(Cl)cc3)ccc2n1C	3.6	13.6*	-5.1	1.6*	4.7*	4.2	14.1*	1.3
COc1ccc(CNC(=O)O[C@H]2CC[C@@]34CCCN3C(=O)CCC[C@H]4[C@H]2C)cc1	nt	0.4	-0.7	-1.7	nt	-1.4	nt	nt
Cc1ccnc(NC(=O)c2ccc(OCc3c(C)noc3C)cc2)c1	4.2*	13.6*	5.6	-0.5	0.6	0.1	5.5	0.4
C[C@H]1CCC/C=C/C(=O)c2c(cc(O)c(Cl)c2O)CC(=O)O1	-3.2	-8.7	-2.6	-1.2	nt	0.9	nt	nt
CCCCNC(=O)C[C@H]1C[C@@]2(C(=O)OC)C(=C[C@H](C(C)(C)C)O[C@@H]2C)N(Cc2ccc3c(c2)OCO3)C1=O	-0.9	-0.3	-6.3	-1.0	nt	0.1	nt	nt
O=C(/C=C/Nc1ccc(Oc2ccccc2)cc1)c1ccco1	3.8*	13.3*	4.4	0.7	0.6	4.3	23.4*	0.9
COc1ccc2cc(-c3ccccc3)c(=O)oc2c1	1.7	13.8*	-6.2	0.8	2.3	2.7	16.2*	1.0
Cc1cc(=O)oc2cc(OCC(=O)Nc3nccs3)ccc12	1.9	19.5*	5.0	0.1	1.0	5.4	17.8*	0.7

Screens as filed in PubChem.
